PubChem BioAssay AID624263 (National Center for Advancing Translational Sciences (NCATS), 2012)
Where “and” joins values, the source holds several entries; their conditions need not be identical. Equal entries are not always repeated. Screen size: about 410,000 compounds; about 820 (0.2%) were called active. Inconclusive results (about 2%) are left out. Calls follow the shape of the dose curve; as a rule, active = well fitted activation curve with a large enough effect; inconclusive = small, poorly fitted or top-dose-only effect; inactive = flat fitted curve, though single readings scatter; cell line not stated here. The list comes from a sample in which actives are over-represented; it also holds similar structures and randomly drawn compounds. A call without a number means that no potency is given here. Some compounds were tested as several samples or in several runs, with calls that do not always agree.

Assay: A Quantitative High throughput Screen to Identify Chemical Modulators of PINK1 Expression; also: nearly all actives have a fitted effect of over 65% in size
Settings: PINK1 immunofluorescence, high-content cytometry, 24 h; series mostly up to 76.6 µM
Text: The overall goal of this project is to develop new tools for understanding and treating the mitochondrial basis for neurodegenerative disease such as Parkinson's disease (PD). The PINK1 campaign was developed from recent data pointing towards mitochondrial dysfunction as a major contributor to dopaminergic neuron loss. The discovery of PINK1/Parkin mediated mitophagy has highlighted the potential for mitochondrial quality control as a novel target for therapeutic intervention. […] A second aim of this project is the development of chemical probes to study the mechanics of mitochondrial quality control. As the PINK1/Parkin mitophagy pathway is a relative recent discovery, no specific chemical probes are available that modulate the process. Presently, only crude tools that cause nonspecific mitochondrial damage are available. To advance the understanding of mitophagy, specific, well characterized chemicals that target various steps of mitophagy regulation need to be developed. New chemical probes may have the ability to dynamically manipulate mitophagy in model organisms such as rodents and zebrafish, advancing our understanding of the process in development and disease. This HTS campaign seeks to discover an activator of PINK1 expression by modulation at the level of post-translational processing.
The PINK1 assay determines the amount and localization of PINK1 protein in a cell using a combination of immunofluorescence and cell staining. The goal of the assay is to determine small molecules that can increase the expression of Pink1 on or inside the cell's mitochondria (ideally without mitochondrial depolarization) using a stable cell line. Since PINK1 protein is rapidly degraded in un-perturbed cells, compounds that induce the enhancement of PINK1 protein expression are identified by determining PINK1 immunofluorescence in conjunction with a mitochondrial, cell, and nuclear marker post fixation. To facilitate rapid high content screening, the primary assay is run in a decision-based HTS mode where compound titration data collected by laser-scanning microplate cytometers is processed and only promising compound series are passed off for high content drill down.
1 Add cells to black, clear-bottom, low-base 1536-well plates 6 uL (250 cells/well)
2 Incubate in TC incubator (12 hours)
3 Pin compounds or DMSO controls 23 nL (5 concentrations per compound set)
4 Dispense CCCP to control columns
5 Incubate in TC incubator 24 hours
6 Aspirate media and fix cells (5 uL of fixative containing nuclear dye)
7 Incubate 15 minutes at RT
8 Wash in PBSTween (12 uL/well)
9 Wash in PBSTriton (12 uL/well)
10 Aspirate wash and add Blocking buffer (4 uL/well)
12 Aspirate block and add primary antibodies 3.5 (uL/well)
13 Incubate 12 hours at 10 degrees C
14 Wash in PBSTween-20 two times (12 uL/well)
15 Aspirate wash and add secondary antibodies (12 uL/well)
17 Wash in PBSTween (12 uL/well)
18 Wash in PBSTween with cell stain (12 uL/well)
19 Read plates on Acumen EX3 and determine Wells2Cells coordinates
Potency is read from the fitted curve at half-maximal effect.

| Compound | Potency |
| --- | --- |
| COc1ccc(CCNc2ncnc3sc(C(=O)N4CCCC4)c(C)c23)cc1OC | inactive |
| CN(C)c1ccc(/C=N\Nc2ccc([N+](=O)[O-])cc2[N+](=O)[O-])cc1Cl | inactive |
| COc1ccc2c(c1)c(=Cc1ccc(N(C)C)cc1)c1cc(-c3ccccc3)[n+](C)n12 | inactive |
| O=C1NC(CC(=O)N2CCC(n3c(C4CCC4)nc4cccnc43)CC2)c2ccccc21 (configuration not stated) | inactive |
| Cc1cc(C(=O)NCC2Cc3cccc(-c4cncnc4)c3O2)c(C)o1 (configuration not stated) | inactive |
| COc1c2c(cc3occ(-c4ccc5c(c4)OCO5)c(=O)c13)OC(C)(C)C=C2 | inactive |
| CCC1CN(CCNC(=O)c2ccsc2)Cc2cc(OC)ccc2O1 (configuration not stated) | inactive |
| O=C(Nc1nnc(S(=O)(=O)N2CCCCCC2)s1)c1cccc(Br)c1 | inactive and 28.2 µM (active) |
| CCN1CC=C2C(C#N)=C(N)C(C#N)(C#N)[C@H](c3ccoc3)[C@H]2C1 | 39.8 µM (active) |
| Cc1cc(-c2ccnc(-n3ncc(C(=O)NC(C)(C)CO)c3C3CC3)n2)c(C)s1 | inactive |
| CC1(C)Cc2ccccc2-c2c[nH]c(=O)n21 | inactive |
| O=C(CNS(=O)(=O)c1cccc(C(F)(F)F)c1)Nc1ccccc1F | 10 µM (active) |
| Cc1nc2cnc(N3CCNCC3)nc2n(Cc2ccc(F)cc2)c1=O | inactive |
| COc1ccc(/C=C/c2ccccn2)cc1OC | inactive |
| COC(=O)c1ccccc1-c1cc(C)cc2c1OC(CNC(=O)C1CCOC1)C2 (configuration not stated) | inactive |
| CC(=O)c1ccc(F)c(-c2cc(C)cc3c2OC(CNC(=O)Cc2c[nH]c4ccccc24)C3)c1 (configuration not stated) | inactive |
| C=CCSc1nsc(NC(=O)Nc2cccc(C(C)=O)c2)n1 | 15.8 µM (active) |
| COC(=O)[C@@H]1C[C@H](NC(=O)c2ccccc2C(F)(F)F)CN1Cc1cccc(O)c1 | inactive |
| CCC1CN(CCNC(=O)c2cccnc2C)Cc2cc(OC)ccc2O1 (configuration not stated) | inactive |
| Cc1ccc(NC(=O)CCCNC(=O)c2ccc(Cl)cc2)cc1S(=O)(=O)N1CCCCC1 | inactive |
| O=C(CNS(=O)(=O)c1ccc2ccccc2c1)Nc1ccc(F)c(F)c1F | inactive |
| Cc1ccc(CNC(=O)Nc2nnc([C@H]3C[C@H](O)[C@@H](CO)O3)s2)cc1 | inactive |
| N#Cc1ccc[n+](CC(=O)c2ccc(O)c(O)c2)c1 | inactive |
| O=Nc1c(O)cc(O)c2ccccc12 | inactive |
| COCC1CCCN(Cc2ccc3c(c2)CN(C(=O)c2ccnn2C)CCO3)C1 (configuration not stated) | inactive |

| Compound | Potency |
| --- | --- |
| O=C(CCc1ccccc1)Nc1ncc([N+](=O)[O-])s1 | 20 µM (active) |
| CCOC(=O)c1c(NC(=O)c2ccc(S(=O)(=O)N(CC)CC)cc2)sc2c1CCCCC2 | inactive |
| O=C(N/N=C/c1cccc2cccnc12)[C@H]1C[C@@H]1c1ccccc1 | inactive |
| Cc1nc2cc(NC(=O)[C@@H]3C[C@@H](Sc4ccccn4)CN3Cc3ccccc3C)ccc2s1 | inactive |
| C(=Nc1ccc(/C=C/c2ccnc3ccccc23)cc1)c1cc2c3c(c1)CCCN3CCC2 | inactive |
| C(=Nc1ccc(/C=C/c2ccnc3ccccc23)cc1)Nc1ccc(/C=C/c2ccnc3ccccc23)cc1 | inactive |
| CCCS(=O)(=O)NCc1c(C)ncc2c1CCN(C(=O)c1ccc(F)c(F)c1)C2 | inactive |
| CC(C)(C)c1ccc(C(=O)C[n+]2cccc3cc(Cl)ccc32)cc1 | inactive |
| COc1ccccc1CNC(=O)C1CCN(c2nc3ccccc3o2)CC1 | 2.82 µM (active) |
| OC(COc1ccc(F)cc1Cl)CN1CCc2ccccc2C1 (configuration not stated) | inactive |
| O=C(CCCn1c(SCC(=O)c2ccc(F)cc2)nc2ccccc2c1=O)NCc1ccco1 | 15.8 µM (active) |
| Cc1c(C(=O)NCC2CCCN(C)C2)cnn1-c1nccc(-c2ccco2)n1 (configuration not stated) | inactive |
| Oc1c(Cl)cc(Cl)c(Cl)c1Cc1c(O)c(Cl)cc(Cl)c1Cl | 2.82 µM (active) |
| COc1cc(-c2cccnc2)cc2c1OCCN(C(=O)Cc1csc(C)n1)C2 | inactive |
| O=C(Nc1nnc(S(=O)(=O)N2CCCc3ccccc32)s1)c1cccc(F)c1 | inactive |
| CCCCN(C)c1nnc(NC(=O)Nc2ccc(Br)c(C)c2)s1 | inactive |
| COc1ccc(C)cc1N1C(=O)[C@@H]2C[C@H]1CN2Cc1cccc(OC)c1O | inactive |
| COc1ccc2[nH]cc(CCNc3ncnc4ccc(-c5ccc(C(=O)N(C)C)cc5)cc34)c2c1 | inactive |
| O=C(c1cn(CC2CCCN(Cc3cc4ccccc4s3)C2)nn1)N1CCCC1 (configuration not stated) | inactive |
| Cc1ccc(-c2ccnc(-n3ncc(C(=O)N(C)Cc4cccc5ncccc45)c3C3CC3)n2)o1 | inactive |
| Cc1cc(-c2ccnc(-n3ncc(C(=O)NCCc4ccncc4)c3C)n2)c(C)s1 | inactive |
| O=C(N/N=C/c1sc(N2CCCCC2)nc1-c1cccs1)c1cccnc1 | 20 µM (active) |
| Cn1cccc1C(=O)N1CCC2(CC1)CN(c1cccc(-c3ccccc3)c1)C2 | inactive |
| O=C(Nc1ccc2ccccc2c1)Nc1ccc2snnc2c1 | 44.7 µM (active) |
| CCN(CC)/[N+]([O-])=N/OCOC(=O)Cc1c(C)n(C(=O)c2ccc(Cl)cc2)c2ccc(OC)cc12 | inactive |

| Compound | Potency |
| --- | --- |
| O=[N+]([O-])c1ccccc1N/N=C1\CCc2ccccc21 | inactive |
| Cc1cnc(-n2ncc(C(=O)N3CCN(C(C)C)CC3)c2-c2ccco2)nc1-c1ccc(F)cc1 | inactive |
| CN(C)c1ccc(C=Nc2ccc(/C=C/c3ccnc4ccccc34)cc2)cc1 | inactive |
| Cc1ccc(OCC(O)CN2CCN(CC(O)COc3ccc(C)cc3Cl)CC2)c(Cl)c1 (configuration not stated) | 11.2 µM (active) |
| O=C(NCC1Cc2cc(F)cc(-c3cnccn3)c2O1)C1COc2ccccc2O1 (configuration not stated) | inactive |
| COc1cc(=O)n2c(c1C(=O)NC(C)c1ccco1)CCN(C(=O)c1cn3ccc(C)cc3n1)CC2 (configuration not stated) | inactive |
| C/C=C/NNC(=O)Cc1ccc(OC)cc1 | inactive |
| Cc1ccc(NC(=O)COC(=O)C2CC2)cc1S(=O)(=O)N1CCOCC1 | inactive |
| CCCCN(C)S(=O)(=O)c1ccc(C(=O)Nc2sc3c(c2C(N)=O)CC(C)(C)NC3(C)C)cc1 | inactive |
| CCN(CC)c1ccc(/C=C/c2c(C)cnc3ccc(C)cc23)cc1 | inactive |
| COc1ccc(C2=NOC(C(=O)NCc3ccco3)C2)cc1OC (configuration not stated) | 12.6 µM (active) |
| COc1ccc2c(c1)CCc1cnc(-n3ncc(C(=O)NCc4cccnc4)c3C3CC3)nc1-2 | inactive |
| CC(=O)c1cccc(NC(=O)CSc2nc3c(c(=O)[nH]2)CCC3)c1 | inactive |
| Cc1nn(Cc2ccc(F)cc2)c(C)c1NC(=O)c1cc(CC(C)C)on1 | inactive |
| CC(=O)c1ccc(NC(=O)CSc2nnc(NC(=O)Nc3ccccc3)s2)cc1 | inactive |
| CCC1(C2CCN(C(=O)c3cccc(F)c3F)CC2)NC(=O)N(CCc2scnc2C)C1=O (configuration not stated) | inactive |
| O=C(c1cccc(Cn2cccn2)c1)N1CCOc2c(cc(-c3csc4ccccc34)cc2OC2CCOC2)C1 (configuration not stated) | inactive |
| Cc1ccc(C)c(NC(=S)NNC(=S)Nc2ccc(C(C)C)cc2)c1 | 14.1 µM (active) |
| CC(=O)N1CCC(N(C(=O)Nc2ccc(Cl)cc2)C(C)C)CC1 | inactive |
| CC(=O)c1ccc(NC(=O)C(C)NCc2ccc(Cl)cc2)cc1 (configuration not stated) | inactive |
| Cc1cccc2c3c(ccc12)C1=C(C(=O)C3=O)C(C)CO1 (configuration not stated) | inactive |
| OCC1CCCN(c2nc3cc4c(cc3cc2CNCc2cccs2)OCO4)C1 (configuration not stated) | inactive |
| Cc1ncc2c(c1CNS(=O)(=O)N(C)C)CCN(C(=O)c1ccccc1F)C2 | inactive |
| CC12CCC(C(=O)N(CCC#N)CCC#N)(CC1=O)C2(C)C (configuration not stated) | 5.01 µM (active) |
| O=C(C(=O)N1CCOc2ccc(CN3CCN(Cc4ccccn4)CC3)cc2C1)c1ccccc1 | inactive |

| Compound | Potency |
| --- | --- |
| O=C(Nc1ncc([N+](=O)[O-])s1)C1COc2ccccc2O1 (configuration not stated) | 44.7 µM (active) |
| Cc1ccc(C(=O)Nc2nc(-c3ccccc3)ns2)cc1 | inactive |
| CCc1ccc2c(c1)cc(CN(C(=S)Nc1ccccc1Cl)C1CC1)c1nnnn12 | 12.6 µM (active) |
| CN(c1ccc2nc3ccccc3c(=O)n2n1)C1CCCCC1 | inactive |
| CN(C(=O)CSc1nnc(NC(=O)Nc2ccccc2)s1)c1ccccc1 | inactive |
| COc1cc(C)c(CN2CCc3nnc(C(C)NC(=O)c4cccnc4)n3CC2)cc1C (configuration not stated) | inactive |
| O=C(CNc1cccc(S(=O)(=O)N2CCCCC2)c1)Nc1ccccc1F | inactive |
| COc1ccccc1-c1ccc(C(=O)N(C)C(C)c2ccon2)c(N2CCN(c3ccccc3F)CC2)n1 (configuration not stated) | inactive |
| O=C(Nc1nnc(S(=O)(=O)N2CCOCC2)s1)c1cccc(Br)c1 | inactive |
| COc1ccc2c(c1)NC(=O)C2CC(=O)N1CCOc2c(cc(-c3cnc4ccccc4c3)cc2OC)C1 (configuration not stated) | inactive |
| CC(O)(COc1ccccc1)c1ccc2c(c1)CN(Cc1cn[nH]c1-c1ccc(F)cc1)CCO2 (configuration not stated) | inactive |
| Cc1cccc(OCC(O)CN2CCN(S(=O)(=O)c3ccc(C)cc3C)CC2)c1 (configuration not stated) | inactive |
| CC(C)Cc1cc(C(=O)NCCc2ccccc2)no1 | inactive |
| COc1cc(=O)n2c(c1C(=O)NC(C)c1ccco1)CCN(Cc1cc(C)cc(C)c1)CC2 (configuration not stated) | inactive |
| COc1cc(=O)n2c(c1C(=O)N(C)Cc1nonc1C)CCN(C(=O)c1ccc(C)cc1C)CC2 | inactive |
| CCCc1cc(=S)n2c([nH]c3ccccc32)c1C#N | 28.2 µM (active) |
| COc1ccc(Oc2ncc3nc(-c4ccc(F)cc4)c(=O)n(C)c3n2)cc1 | inactive |
| CN(C)c1ccc(CN2CCOc3ccc(CN4CCC(O)(c5cccnc5)CC4)cc3C2)cc1 | inactive |
| Cc1[nH]c2c(C(=O)NCC3Cc4cccc(-c5cccnc5)c4O3)cccc2c1C (configuration not stated) | inactive |
| OCC(O)C(O)C(O)C(O)C=Nc1ccc(/C=C/c2ccnc3ccccc23)cc1 (configuration not stated) | inactive |
| COCc1c(C(=O)NC2CCCCC2)cnn1-c1nccc(-c2ccccc2OC)n1 | inactive |
| N#Cc1cccc(-c2ccc3ncnc(NCc4cccs4)c3c2)c1 | inactive |
